Laboratory results taken from PubChem BioAssay (NCATS).
Records with an inconclusive call do not appear. Active and inactive are the calls of the source. Calls follow the shape of the dose curve; as a rule, active = well fitted cell-killing curve with a large enough effect; inconclusive = small, poorly fitted or top-dose-only effect, or effect the other way; inactive = no such curve, though single readings can be large or run the other way.

Assay: Quantitative High-Throughput drug screen in 47 multiple myeloma cell lines against the NCATS MIPE library collection: VP6_DJ cell viability assay (AID 1919867); also: nearly all actives have a fitted effect of over 40% in size
Conditions: ATP luminescence, 48 h; series mostly up to 45.8 µM
Description: PI: Beverly A. Mock Ph.D.
Laboratory of Cancer Biology and Genetics,
Center for Cancer Research, National Cancer Institute,
National Institute of Health, Bethesda, Maryland
Drug resistance and disease progression are common in multiple myeloma (MM) patients, underscoring the need for new therapeutic combinations. […] We hypothesized that effective combinations would reduce MYC expression and enhance p16 activity. […] These preclinical data identify potentially useful drug combinations for evaluation in drug-resistant MM and reveal potential mechanisms of combined drug sensitivity.
Described herein is the primary MIPE qHTS used to cherrypick compounds. Validated compounds were then further tested for potential synergistic activiy.
[1] Peat TJ, Gaikwad SM, Dubois W, Gyabaah-Kessie N, Zhang S, Gorjifard S, Phyo Z, Andres M, Hughitt VK, Simpson RM, Miller MA, Girvin AT, Taylor A, Williams D, D'Antonio N, Zhang Y, Rajagopalan A, Flietner E, Wilson K, Zhang X, Shinn P, Klumpp-Thomas C, McKnight C, Itkin Z, Chen L, Kazandijian D, Zhang J, Michalowski AM, Simmons JK, Keats J, Thomas CJ, Mock BA. Drug combinations identified by high-throughput screening promote cell cycle transition and upregulate Smad pathways in myeloma. Cancer Lett. 2023 Aug 1;568:216284. doi: 10.1016/j.canlet.2023.216284. Epub 2023 Jun 24. PMID: 37356470; PMCID: PMC10408729.
SEQUENCE No. (e.g., 1, 2, 3, etc.); […] (e.g., Cells, Incubation, Reagent, etc.); VALUE and DESCRIPTION.
1; Cells; 5 uL; white, solid bottom 1536-well Greiner assay plate.
2; Compounds; 23 nL; Kalypsis pin tool (Wako USA) equipped with a 1536-well pin head to transfer to the assay plates.
3; Incubation; 48 hours; 37C incubation.
4; Reagent;5uL; CellTiter Glo (Promega).
5; Detector; 425V; Luminescence; Viewlux PerkinElmer.
NOTES (numbers refer to Sequence numbers above)
1. The cell-based screening methods employed in this study were like those previously published. Briefly, the corresponding myeloma cell lines were screened in 1,536-well plates with 500 cells, 5-uL per well for inhibition of cell viability (assessed by measuring ATP levels with CellTiterGlo).
2. NCATS MIPE 4.0 library of approved and investigational drugs were added using the Kalypsis pin tool. Wells treated with DMSO only for 100% viability and media only for 0% viability were used as controls.
3. The assay plates were covered and incubated for 48 hours in a 37C, 5% CO2 incubator with controlled humidity.
4. After 48 hours, CellTilter-GloTM luminescent substrate mix (Promega) reagent was added to the assay plate and plates we incubated for 5 min at room temperature.
5. Signal was measured as median relative luminescence units on a ViewLux (PerkinElmer) multiplate reader.
[1] Heske CM, Davis MI, Baumgart JT, Wilson K, Gormally MV, Chen L, Zhang X, Ceribelli M, Duveau DY, Guha R, Ferrer M, Arnaldez FI, Ji J, Tran HL, Zhang Y, Mendoza A, Helman LJ, Thomas CJ. Matrix Screen Identifies Synergistic Combination of PARP Inhibitors and Nicotinamide Phosphoribosyltransferase (NAMPT) Inhibitors in Ewing Sarcoma. Clin Cancer Res. 2017 Dec 1;23(23):7301-7311. doi: 10.1158/1078-0432.CCR-17-1121. Epub 2017 Sep 12. PMID: 28899971; PMCID: PMC6636827.
Potency is read from the fitted curve at half-maximal effect.

SMILES	Potency
CN1CC(=O)NC1=NC(=O)Nc1cccc(Cl)c1	inactive
CCC(=C(CC)c1ccc(O)cc1)c1ccc(O)cc1	18.7 µM (active)
COc1c(C)cnc(Cn2cnc3c(Cl)nc(N)nc32)c1C	0.148 µM (active)
Cn1c(=O)c(-c2c(Cl)cccc2Cl)cc2cnc(Nc3cccc(C(=O)O)c3)nc21	0.235 µM (active)
CN(C)c1ccc(-c2nc3ncc(Cl)c(N4CCN(CC(=O)Nc5nccs5)CC4)c3[nH]2)cc1	inactive
O=C(Nc1ccccc1)Nc1ccc(-c2ccc(C(=O)[C@H]3CCC[C@H]3C(=O)O)cc2)cc1	inactive
Cc1cccc(-c2[nH]c(C(C)(C)C)nc2-c2ccc3c(c2)OCO3)n1	0.743 µM (active)
O=C(c1ccc(F)c(F)c1Nc1ccc(I)cc1F)N1CC(O)([C@H]2CCCCN2)C1	9.35 µM (active)
C[C@@H]1O[C@@H](O[C@H]2CC[C@@]3(C)[C@H](CC[C@@H]4[C@H]3C[C@@H](O)[C@]3(C)[C@@H](C5=CC(=O)OC5)CC[C@]43O)C2)C[C@H](O)[C@@H]1O[C@H]1C[C@H](O)[C@H](O[C@H]2C[C@H](O)[C@@H](O)[C@@H](C)O2)[C@H](C)O1 (stereo in doubt)	0.136 µM (active)
CCCCn1c(=O)n(Cc2ccccc2F)c(=O)c2[nH]c(Cc3ccc(NC(C)=O)cc3)nc21	inactive
NC(=O)c1ccc(N(C(N)=O)c2c(F)cccc2F)nc1-c1ccc(F)cc1F	16.6 µM (active)
Cc1nn(Cc2ccccc2Cl)c(C)c1CN(C)CC(O)COc1ccc(Cl)cc1 (stereo not given)	20.9 µM (active)
Cc1cn([C@@H]2C[C@@H](O)[C@H](CO)O2)c(=O)[nH]c1=O	inactive
CN1CCc2c(n(Cc3ccc(C(=O)NO)cc3)c3ccccc23)C1	13.2 µM (active)
O=C(Nc1ncc(SCCN2CCCC2)s1)[C@]1(c2ccc(S(=O)(=O)C3CC3)cc2)C[C@@H]1C1CCCCC1	9.35 µM (active)
NC1(C(=O)N[C@@H](CCO)c2ccc(Cl)cc2)CCN(c2ncnc3[nH]ccc23)CC1	0.235 µM (active)
CN1CCC[C@H]1CCO[C@](C)(c1ccccc1)c1ccc(Cl)cc1	18.7 µM (active)
CCCC1OC2C[C@@H]3[C@H]4CCC5=CC(=O)C=C[C@]5(C)[C@H]4C(O)C[C@]3(C)[C@]2(C(=O)CO)O1 (stereo not given in full)	inactive
Clc1ccc(COC(Cn2ccnc2)c2ccc(Cl)cc2Cl)c(Cl)c1 (stereo not given)	18.7 µM (active)
COc1nccc(-c2c(-c3ccc(F)cc3)ncn2C2CCNCC2)n1	1.18 µM (active)

SMILES	Potency
C[C@H](c1ccc(F)cc1CCCC(=O)O)N(c1cc(F)ccc1F)S(=O)(=O)c1ccc(Cl)cc1	3.72 µM (active)
N[C@@H](CC(=O)N1CCn2c(nnc2C(F)(F)F)C1)Cc1cc(F)c(F)cc1F	inactive
O=C(NC[C@H](O)CO)c1ccncc1Nc1ccc(I)cc1F	10.5 µM (active)
CN(C)c1ccccc1CN1CCCN(Cc2ccccc2N(C)C)C1c1ccncc1	18.7 µM (active)
Cc1cc(-c2ncc(CC(=O)Nc3ccc(-c4cnccn4)cn3)cc2C)ccn1	18.7 µM (active)
CCC(C)SSc1ncc[nH]1 (stereo not given)	13.2 µM (active)
CCCCCCCCCCCCCCCC(=O)O[C@H]1[C@@H](O)[C@@H](O)[C@@H]([C@H](NC(=O)[C@@H]2C[C@@H](CCC)CN2C)[C@H](C)Cl)O[C@@H]1SC	inactive
C[C@@]1(C(=O)Nc2ccc(F)nc2)CCCN1c1nc(Nc2cc(C3CC3)[nH]n2)c2cccn2n1	0.0372 µM (active)
CCCCC(C=O)NC(=O)C(CC(C)C)NC(=O)OCc1ccccc1 (stereo not given)	inactive
C[C@@H](O)[C@H]1C(=O)N2C(C(=O)OCOC(=O)C(C)(C)C)=C(SC3CN(C4=NCCS4)C3)[C@H](C)[C@H]12	inactive
COc1cc([C@H]2Oc3cc([C@H]4Oc5cc(O)cc(O)c5C(=O)[C@H]4O)ccc3O[C@H]2CO)ccc1O	11.8 µM (active)
O=C1NC(=O)C(=Cc2ccc(-c3ccc(F)cc3O)o2)S1	2.96 µM (active)
CC1(C)[C@H]2CC[C@]3(C)[C@@H](C(=O)C=C4[C@@H]5C[C@@](C)(C(=O)O)CC[C@]5(C)CC[C@]43C)[C@@]2(C)CC[C@@H]1O	inactive
CC1CNc2c(cccc2S(=O)(=O)N[C@@H](CCCN=C(N)N)C(=O)N2CC[C@@H](C)C[C@@H]2C(=O)O)C1 (stereo not given in full)	inactive
CC[C@@H]([C@H](C)O)n1ncn(-c2ccc(N3CCN(c4ccc(OCC5CO[C@@](Cn6cncn6)(c6ccc(F)cc6F)C5)cc4)CC3)cc2)c1=O (stereo not given in full)	23.5 µM (active)
CN1CCC(COc2cnc(-c3cccc(Cn4nc(-c5cccc(C#N)c5)ccc4=O)c3)nc2)CC1	0.59 µM (active)
CC(C)Oc1cc(Nc2nc(N[C@@H](C)c3ccc(F)cn3)ncc2Cl)[nH]n1	7.43 µM (active)
N#CC1(c2cccc(C(=O)Nc3cc(Oc4ccc5nc(NC(=O)C6CC6)sc5n4)ccc3F)c2Cl)CC1	5.9 µM (active)
COc1nc(C)cnc1NS(=O)(=O)c1cccnc1-c1ccc(-c2nnco2)cc1	inactive
CC(=O)O[C@]1(C(C)=O)CC[C@H]2[C@@H]3C=C(Cl)C4=CC(=O)[C@@H]5C[C@H]5[C@]4(C)[C@@H]3CC[C@@]21C	7.43 µM (active)
